This is an account of results in the supplement of paper PMC6555819.

This experiment has as its system VDR:RXRa (NR concentration 270 nM, RXRa partner concentration 90 nM). Put plainly: PBM binding z-score (relative to random genomic background probes); higher = stronger binding; sequences stand for … in GC…GCGATTGACAGCGTAGAATGAAGG
On the procedure: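 Protein-binding microarray (Agilent 4x180K custom design, double-stranded 60-nt probes: 5' GC cap, 34-nt variable region, 24-nt constant primer region; full probe sequence given). Purified or IVT nuclear receptor:RXRα heterodimers (3:1 NR:RXRα, mostly 270:90 nM) or homodimers were incubated for 1 h in PBS with 2% milk and no ligand, then detected with Alexa488 antibodies. Fluorescence from o1-orientation probes (~5 replicates averaged) was converted to z-scores against 500 random hg19 background probes. Variable regions are seed direct-repeat (DR0–DR5) sites, all their single-nucleotide variants and half-site ablations.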
CATACAGGGTCAGCTAGGCCAGCGTAGGGACGGC returned a PBM binding z-score of 3.62.

In the case of TCTGCTAGGTCACTTGGTCAGCTAACGAGCTGCC, the PBM binding z-score was found to be 1.3.

As to CCTGCTAGGTCAATGGTCAACTAAAGCAGCTCGC, the PBM binding z-score stood at 1.25.

In turn, TGTCAAAGTTCAAAGTTAACGTAAGTATCCACAC displayed a PBM binding z-score of 4.57.

For ACTAGCAGGCCAAGTTTGGGTCCCTCAAACAAAG, the PBM binding z-score is -0.796.

Take GGAACGAGGGCAATGTTGATAGCATCTGTCGACG: the PBM binding z-score is 0.402.

As to TAGCCTAGGTGATGGGCCAGTATACCACGCGAAC, the PBM binding z-score was -0.726.

Sequence CAAACTGGGTCACGAAAGGTCAAAGTCGAATGAC came in with a PBM binding z-score of 6.96.

The sequence ACAGACAGGTGATGCAGGTAACTCAGGCTATCAT yielded a PBM binding z-score of -0.283.

For the sequence AGAATGAGGTTATACGTAGATAAGGGAAGAAAGT, the PBM binding z-score was determined as 1.47.

Consider TCGAGTAGGTTAGTCGGGGGATTCAGCCAACATA, for which the PBM binding z-score came out at 0.946.

TCTTGTAGATCAACAGGAGGTTGAGAAAGATCGA: the PBM binding z-score is -0.025.

In turn, CCTTACGGGTCACTCCAGGTTATAGAATCGGAGT registered a PBM binding z-score of 4.17.

CCTACTGGGCCATTCAGAGGTCATGGATCATATG returned a PBM binding z-score of 3.92.

CCTAGTTAGTCAGGAGGTCACACACCGGATATGA came in with a PBM binding z-score of 3.97.

Sequence ATCTCTAGGGAACCAAGTTCAGTGAATGCCGAAC returned a PBM binding z-score of 2.1.

For the sequence TCTTGTAGAACAGCAGGTTAAGAAAGCTGGCCAA, the PBM binding z-score was determined as 0.0158.

Regarding ACTAGCACGCCAAGTTTGGGTCACTCAAACAAAG, the PBM binding z-score turned out to be 0.247.

CTACCAAGGTGAACAAGGTCGTGGATTACTATTC came in with a PBM binding z-score of 5.77.

In turn, GCTAGCAGGCCATGTGGGTCACTCAATGACGGGC came in with a PBM binding z-score of 0.49.

In the case of TCGAGTAGGTTAGTCGGCGCATTCAGCCAACATA, the PBM binding z-score was -0.0837.

Consider CCATACGGGTCACTCCAGGTTATAGCATCGGAGT, for which the PBM binding z-score stood at 4.11.

Sequence TGTTAAAGTTCAAAGGTAACGTAAGTATCCACAC yielded a PBM binding z-score of 4.87.

Sequence CAAACTAGGTCAAGAGCTCAAAGTCCGCTTCCCG displayed a PBM binding z-score of 1.29.

The sequence ACAATGAGGTTATTAAGATCAGGGAATTGCGGTC had a PBM binding z-score of 2.56.

As to TCGAGTAGGTTAGAGGCATTCAGAATGGCGTCGA, the PBM binding z-score was -0.327.

On to CGTCCAAGGTCATAGGAGGGCAGTGAAGACAGAT, for which the PBM binding z-score amounted to 5.36.

On to GCGACTGGGGCATCAGCAGGTTACCATCACTTAA, for which the PBM binding z-score is -0.265.

As for CTGACTGGGGCAGAAAGGTTACCATACCATCCGG, the PBM binding z-score amounted to 1.36.

TCTCGGAGGACACGAAAGGTCAGAGTTCGACATC yielded a PBM binding z-score of 4.18.

As to ATCTCTAGGTAAAGTTCAGGGAAAGATCGATAGA, the PBM binding z-score is 1.73.

Take CGTCCAAGGTCATCAGGTCAGTGAAAGCGACGTG: the PBM binding z-score was 5.43.

In turn, TCTAATAGTTGAAGGGCAACCGACGAGTCCGTTT yielded a PBM binding z-score of 0.759.

Take CCTAGCAGGCCAGGGTCACTAAAGCATTTCGCTT: the PBM binding z-score came to 2.08.

The sequence TTACCAAGGTGAGCTGAGGTCGTCGATCCAACTC returned a PBM binding z-score of 3.49.

Sequence TCATATAGGTAATCCAGGTGAAAGTCGGCATCTA gave a PBM binding z-score of 1.1.

Consider CCGACTGGGGCAAAGGTAACCATACTCAGTACGA, for which the PBM binding z-score amounted to 0.122.

AGTATGAGGTTAAGATCAGGGAAACAGAATACAT came in with a PBM binding z-score of 1.18.

For the sequence CCTTACGGCTCAAGGTTATAGCACGGGTGGTACG, the PBM binding z-score came to 0.122.

TCGAGTAGGTTAGGGGCATTTAGAATGGCGTCGA gave a PBM binding z-score of 0.556.
